Screening data: PubChem, National Center for Advancing Translational Sciences (NCATS)
Sfp inh: Sfp phosphopantetheinyl transferase inhibition; hit rate 3.5% among 310,000; Biochemical Sfp PPTase activity, qHTS; Potency, µM, inactives show largest response in the series, negative = inhibition, most hits filed as inhibitors; Q9F4F7;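 also: the enzyme is Sfp with the accession as filed and its product quenches rhodamine fluorescence; 0% = enzyme reaction without inhibitor and -100% = no enzyme wells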
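After 15 min at room temperature with compound, 15 nM Sfp received 5 uM rhodamine-CoA plus 12.5 uM BHQ-2-ybbR (50 mM Hepes pH 7.6, 10 mM MgCl2). Rate came from the fluorescence difference over 30 min, ex 525/em 598 nm.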
G9a inh: inhibitors of human histone lysine methyltransferase G9a; Potency, µM (highest dose often 102 µM), for the others: top-dose activity, negative = inhibition, actives largely listed as inhibitors; G9a H3K9 monomethylation, AlphaScreen, 2 h; hit rate 8.8% among 350,000; Q96KQ7; also: % is scaled to controls: 0 for no effect and ±100 for the full control effect; nearly all actives have a fitted effect of over 75% in size
Target sequence (Q96KQ7 913-1193 limits assumed): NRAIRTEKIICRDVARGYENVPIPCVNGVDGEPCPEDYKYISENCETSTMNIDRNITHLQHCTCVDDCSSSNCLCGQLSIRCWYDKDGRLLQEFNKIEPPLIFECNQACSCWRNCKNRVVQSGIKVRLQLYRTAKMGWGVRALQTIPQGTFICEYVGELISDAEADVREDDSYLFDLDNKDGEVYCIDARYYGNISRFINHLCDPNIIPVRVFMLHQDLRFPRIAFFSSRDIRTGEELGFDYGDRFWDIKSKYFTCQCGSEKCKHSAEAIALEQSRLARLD
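Using a bead-based AlphaScreen, monomethylated H3K9 product from 2 h room-temperature reactions (G9a 20 nM, peptide 500 nM, SAM 20 uM) was detected with 0.5 ug/mL rabbit anti-H3K9me1 antibody.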
BAZ2B inh: BAZ2B (human) inhibition; Q9UIF8; AlphaScreen BAZ2B-H3K14Ac peptide displacement; Potency, µM (series often up to 114 µM), for inactives: top-dose activity change, negative = inhibition, hits mostly inhibitors; hit rate 4.4% among 360,000; AID 504333; also: % is scaled to controls: 0 for no effect and ±100 for the full control effect; nearly all actives have a fitted effect of over 60% in size
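Complex of BAZ2B and biotin-H3K14Ac (50 nM apiece) forms over 30 min at RT, then faces library compounds up to 110 uM for another 30 min; AlphaScreen beads added, 20 min dark incubation, luminescence read.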
JMJD2A Tudor inh: JMJD2A Tudor domain (human) inhibition; Potency, µM (highest dose often 114 µM), for the others: top-dose activity change, negative = inhibition, most hits filed as inhibitors; AlphaScreen JMJD2A-Tudor / H3K4me3 peptide binding; O75164; hit rate 4.4% among 390,000; also: % is scaled to controls: 0 for no effect and ±100 for the full control effect; nearly all actives have a fitted effect of over 50% in size
HP1b binding inh: HP1-beta chromodomain-methylated histone interaction inhibition | P83916 | AlphaScreen HP1-beta / biotin-H3K9me3 peptide binding | Potency, µM (titrated, usually from 114 µM), without a hit: top-dose activity change, negative = inhibition, most hits filed as inhibitors | hit rate 0.56% among 390,000 | AID 540317; also: nearly all actives have a fitted effect of over 70% in size
Target sequence (P83916 whole entry, looked up): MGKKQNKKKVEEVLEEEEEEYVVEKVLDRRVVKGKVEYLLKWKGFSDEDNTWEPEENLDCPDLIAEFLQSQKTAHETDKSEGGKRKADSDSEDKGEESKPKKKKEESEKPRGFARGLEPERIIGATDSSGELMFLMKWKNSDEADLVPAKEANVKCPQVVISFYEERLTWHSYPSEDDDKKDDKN
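AlphaScreen: HP1-beta (50 nM) preformed 30 min with biotin-H3(1-18)K9me3 peptide (50 nM) in PBS pH 7.4, 0.01% Tween-20. Compound added for 30 min at RT, then streptavidin donor/nickel chelate acceptor beads (10 ug/mL) for 30 min.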
Starred values were filed as active, the others as inactive; ? = inconclusive; . = no result given; ! = repeats disagree; [ ] = another dose, or the depositor's remark. Rows were chosen to be rich in hits. Some 12% of all compounds tested hit in one or more screens of this group. Calls follow the shape of the dose curve; as a rule, active = well fitted curve in the direction sought with a large enough effect; inconclusive = small, poorly fitted or top-dose-only effect, or another doubt; inactive = no such curve, though single readings can be large; an effect the other way counts as inactive or inconclusive. Potency is read from the fitted curve at half-maximal effect.

SMILES | Sfp inh | G9a inh | BAZ2B inh | JMJD2A Tudor inh | HP1b binding inh
C=CCOc1cccc(C(=O)N(C)C2CCCN(Cc3ccccc3F)C2)c1 (stereo not drawn) | . | . | . | -11.4% | 32.8%
COc1cc(CC(=O)OCC(=O)NC2CCCCC2)cc(OC)c1OC | 23.2% | 14.8% | -3.7% | -15.4% | 20.6%
N[C@H](C(=O)O)[C@H](Cc1ccccc1)C(=O)O | . | 7.08µM* | . | . | .
COc1ccc(OC)c(C2C(C(C)=O)=C(O)C(=O)N2c2ccc(F)cc2)c1 (stereo not drawn) | 14.8% | -15.4%[59 µM] | -5.1% | ? | 38.2%
CN(C)C=C1C(=O)c2ccccc2C1=O | 5.1% | ? | -2.2% | -6.6% | 33.5%
O=C1c2ccccc2C(Nc2ccc3c(c2)OCCO3)N1c1ccc(Cl)cn1 (stereo not drawn) | -3.1% | 44.7µM* | 39.8µM* | ? | ?
Cc1cccc(-n2nc(C)c3c2NC2=C(C(=O)CCC2)C3c2ccccn2)c1 (stereo not drawn) | 1.9% | 35.5µM* | -26.8% | ? | 5.4%
Oc1cc(O)c2c(c1)O[C@H](c1ccc(O)c(O)c1)[C@H](O)C2 | -1.7% | 10µM* | ? | -16.5% | 18.1%
CC(=O)Nc1ccc(NC(=O)c2ccc3c(c2)NC(=O)c2ccccc2S3)cc1 | . | 20.6%[59 µM] | 12.4% | -16.4% | 39.7%
Cc1ccc[n+](CC(=O)Nc2c(Cl)cc(Cl)cc2Cl)c1 | 19.6% | 0.5% | -4.6% | -12.6% | 6.5%
Cc1[nH]n(C(N)=S)c(=O)c1N=Nc1cccc([N+](=O)[O-])c1C | 12.1% | 56.2µM* | ? | ? | 6.2%
CC1(C)C(=O)Nc2ccccc2N1C(=O)CSc1nnc2c(Cl)cc(Cl)cn12 | 2.6% | 2.9%[59 µM] | 6.6% | -10.7% | 20.9%
C[C@H](NC(=O)c1ccco1)C(=O)Nc1nc(-c2ccccn2)cs1 | . | . | . | 44.7µM* | 30.5%
CCOC(=O)C1=C(COC(=O)c2ccccc2OC)NC(=O)NC1C (stereo not drawn) | . | 3.16µM* | -4.9% | -4.8% | 19.3%
COc1cc(/C=N/NC(=O)c2cccc(S(=O)(=O)N3CCCC3)c2)ccc1O | . | 4.8%[0.501 µM] | 3.3% | -24.1% | 14.6%
CC(=O)Nc1ccc(C(=O)Nc2ccc3c(c2)N(C2CCCC2)C(=O)c2ccccc2S3)cc1 | . | ? | -19.4% | ? | 1.1%
c1ccc(-c2nnc3sc(-c4csc5c4CCCC5)nn23)cc1 | 6.31µM* | 5.01µM* | 13.9% | ? | ?
CC(=O)c1ccc(Nc2cc(C)nc3nc(C)nn23)cc1 | -1.7% | 79.4µM* | 6.4% | -3.5% | 40.4%
O=C(O)c1ccc(CNC(=O)C2CCCN2C(=O)OCc2ccccc2)cc1 (stereo not drawn) | 6.3% | 15.7% | 1.1% | -13.5% | 24.4%
O=C(/C=C/c1ccc(Cl)cc1)NCCCN1CCOCC1 | -2.2% | . | -8.2% | -13.1% | 20.5%
COc1ccc(/C=C2\SC(=O)N(CCNC(=O)Cc3coc4cc(C)ccc34)C2=O)cc1OC | -22.8% | 10µM* | -38.1% | -27.8% | 10.4%
NC(Cc1ccc(Cl)cc1)C(=O)O (stereo not drawn) | 2.1% | 9.47µM*! | . | . | .
COc1ccc(CCN2CC(C(=O)NC3CCCCC3)CC2=O)cc1OC (stereo not drawn) | -2.5% | 10.9%[59 µM] | 50.1µM* | 2.1% | 40.9%
CN(C)c1ccc(C(CNC(=O)c2ccccc2F)c2c[nH]c3ccccc23)cc1 (stereo not drawn) | 6.5% | ? | ? | ? | 13.5%
CCOc1ccc(/C=C2\SC(=S)N(CCC(=O)N(CCO)c3ccccc3)C2=O)cc1 | ? | 15.8µM* | ? | ? | -25.4%
SMILES | Sfp inh | G9a inh | BAZ2B inh | JMJD2A Tudor inh | HP1b binding inh
Cc1nnc(SCC(=O)NC2CCCc3c2cnn3-c2ccc(F)cc2F)o1 (stereo not drawn) | 6.8% | 16.4% | -5.2% | -11.8% | 18.3%
O=C(Nc1ccccc1NC(=O)c1c(F)c(F)c(F)c(F)c1F)c1c(F)c(F)c(F)c(F)c1F | 14.8% | -1.6%[12.7 µM] | -1.6% | -9.6% | 20.6%
CCOc1ccc2nc(SCC(=O)Nc3ccc(F)cc3)nc(-c3ccccc3)c2c1 | . | 12.7%[59 µM] | -0.4% | -25.8% | 57.9%
COc1cccc(/C=N/n2c(-c3cc(C)[nH]n3)n[nH]c2=S)c1 | ? | 2.51µM* | -33.8% | 3.16µM* | ?
Cc1cccc(CCn2c(=O)c3ccccc3n(CC(=O)Nc3ccccc3F)c2=O)c1 | . | 9.0%[59 µM] | -2.9% | -17.1% | 18.9%
N#Cc1nc(COc2ccccc2)oc1N1CCCCCC1 | 10.0% | 44.7µM* | 35.5µM* | ? | ?
Cn1cccc1/C=N/n1c(-c2ccc(C(C)(C)C)cc2)n[nH]c1=S | -2.0% | 7.94µM* | 44.7µM* | 50.1µM* | 50.1µM*
COc1ccc(C(=O)NCc2nnc(SCC(=O)N3CCCc4ccccc43)o2)cc1OC | 17.2% | ? | 31.2% | -4.5% | 56.0%
CCOC(=O)C(=O)N1CCN(c2cc3c(cc2[N+](=O)[O-])n(C)c(=O)n3C)CC1 | 11.8% | -4.5% | 50.1µM* | -7.0% | 33.0%
COc1ccc(NC(=S)NC2CC3CCC2C3)c(OC)c1 (stereo not drawn) | 7.5% | 9.3% | -29.0% | -21.8% | 31.1%
CCOC(=O)N1CCN(c2ccc(F)cc2[N+](=O)[O-])CC1 | -6.0% | -19.7% | -37.5% | -28.3% | -0.2%
CCOC(=O)C1CCCN(C2CC(=O)N(c3ccccc3)C2=O)C1 (stereo not drawn) | 1.2% | . | 2.5% | 2.3% | 45.7%
NC(=O)[C@@H]1CCCNc2c(I)cc([N+](=O)[O-])cc2C(=O)N[C@@H](CO)C(=O)N[C@@H](Cc2ccc(O)cc2)C(=O)N1 | -4.2% | 44.7µM* | -34.5% | -25.9% | 19.5%
COC(=O)c1cc(-c2cc(OC)ccc2OC)nc2c1c(=O)n(C)c(=O)n2Cc1ccccc1 | -8.5% | ? | -1.5% | 28.9% | 13.6%
CC(C)c1ccc(NC(=S)Nc2ccc3cn[nH]c3c2)cc1 | 10.0% | 79.4µM* | ? | -30.8% | -0.3%
CC(=O)OC1=C(C#N)Cn2ccc3cccc1c32 | -1.7% | 11.2µM* | -11.6% | . | .
CC1=CC(C)(C)Nc2ccc(OC(=O)CCN3C(=O)c4ccccc4C3=O)cc21 | 12.6% | 20µM* | 35.5µM* | -18.5% | ?
Cc1ccc(S(=O)(=O)/N=C2/C=C(Sc3ncn[nH]3)C(=O)c3ccccc32)c(C)c1 | 3.55µM* | 0.891µM* | 44.7µM* | . | .
COc1cc(Nc2cc(C)nc3ncnn23)cc(OC)c1OC | 3.9% | 44.7µM* | 7.8% | -7.0% | 67.9%
CCN(c1ccccc1)S(=O)(=O)c1ccc(Oc2ccc(-n3ccnc3)cc2)nc1 | -7.8% | 22.8%[59 µM] | ? | 89.1µM* | -6.3%
COc1ccc(CCN2C(=O)NC(NC(=O)CC(C)C)(C(F)(F)F)C2=O)cc1OC (stereo not drawn) | -15.7% | -5.6%[59 µM] | -6.6% | -23.0% | 7.8%
CCc1cc(-c2n[nH]c(=S)n2C(C)c2ccccc2)cs1 (stereo not drawn) | -19.2% | 10µM* | 6.0% | -34.6% | 20.4%
S=c1nc[nH]c2c1sc1nc(N3CCOCC3)c3c(c12)CCCC3 | 7.7% | -2.8%[59 µM] | ? | -30.4% | -19.4%
Cc1ccc(NC(=O)CN(C)CC(=O)Nc2ccccc2Oc2ccccc2)cc1 | ? | 35.5µM* | 25.1µM* | 3.55µM* | 17.8µM*
Fc1ccc(CNCC2CCCO2)cc1 (stereo not drawn) | 23.1% | . | 4.4% | -8.8% | 21.7%
